According to PubChem BioAssay:
Active and inactive are the calls of the source. Unless noted, how the calls were made is not given here.

How the values were obtained:
[1] = anti-His antibody binders, primary screen, artefact control for SMM control protein annotation, biochemical, small-molecule microarray, 635 nm fluorescence (AID 1128); conditions: anti-His Alexa647 antibody binding, higher = more signal;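 further: score merges feature fluorescence with signal-to-noise for each printed compound spot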
[2] = tested on: Human papillomavirus type 1a E7 protein (residues 1-88); test: HPV1a E7 small-molecule binders, primary screen, biochemical, small-molecule microarray, residues 1-88, 635 nm (AID 1129); conditions: small-molecule microarray binding, fluorescence 635 nm; higher = more signal
[3] = biological target: Focal adhesion kinase 1 (Homo sapiens) (UniProt Q05397); test: small-molecule microarray binders of FAK, primary screen, biochemical, 635/667 nm fluorescence, BSA, DTT (AID 1130); conditions: PTK2 binding, 635 nm fluorescence, higher = more signal;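 further: composite of spot emission at 667 nm and signal to noise over triplicate slides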
[4] = tested on: Fibrinogen (Alexa647-labelled); test: fibrinogen binders on compound microarrays, profiling panel, artefact control for SMM control-protein annotation, biochemical, small-molecule microarray, 635/667 nm fluorescence (AID 1131); conditions: fibrinogen-A647 binding fluorescence, higher = more signal;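 further: z-score merges 667 nm fluorescence with per-spot signal-to-noise over triplicate slides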
[5] = biological target: Follistatin (Homo sapiens) (UniProt P19883); test: follistatin binders on small-molecule microarrays, primary screen, biochemical, small-molecule microarray, 635/667 nm fluorescence (AID 1132); conditions: FST binding, 635 nm fluorescence, higher = more signal
[6] = biological target: Fibroblast growth factor 2 (Homo sapiens) (UniProt P09038); test: FGF2 binders on small-molecule microarrays, primary screen, biochemical, small-molecule microarray, 635/667 nm fluorescence (AID 1133); conditions: small-molecule microarray binding, FGF2, fluorescence 635/667; higher = more signal
[7] = mitochondrial membrane potential change in A549 cells, profiling panel, cell-based, JC-1 fluorescence, basal, 24 h, 100 nL (AID 1138); conditions: higher = more signal;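 further: A549 lung adenocarcinoma cells under basal conditions with no added stimulus; test concentration not given here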
Lefty1 = Lefty1 binders on small-molecule microarrays, primary screen, biochemical, small-molecule microarray, 635/667 nm fluorescence (AID 1139); conditions: small-molecule microarray binding, fluorescence 635/667; higher = more signal
[8] = tested on: wheat germ agglutinin (Triticum aestivum), Alexa647-labelled; test: wheat germ agglutinin binders on compound microarrays, profiling panel, artefact control for SMM control-protein annotation, biochemical, small-molecule microarray, 635/667 nm fluorescence (AID 1140); conditions: WGA-A647 binding, 635 nm fluorescence, higher = more signal;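 further: score merges 667 nm feature emission with signal to noise over triplicate slides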
[9] = biological target: Luciferin 4-monooxygenase (Photinus pyralis) (UniProt P08659); test: firefly luciferase enzyme inhibitors, primary screen, biochemical, luminescence, purified enzyme, 2006 set (AID 1141); conditions: SteadyGlo luminescence, 30 min, higher = more signal, called active from +8 up or from −8 down;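 further: cell-free assay with purified firefly luciferase at 100 ng per well in PBS; test concentration not given here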
[10] = tested on: Wnt5a (protein binding on small-molecule microarray); test: Wnt5a binders on small-molecule microarray, primary screen, biophysical, 635/667 nm fluorescence (AID 1142); conditions: 635 nm fluorescence, higher = more signal;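 further: fluorescence read at 667 nm with signal to noise per printed feature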
[11] = cell viability in Huh7 cells, primary screen, cytotoxicity control for HCV replication inhibitor project, CellTiter-Glo luminescence, basal, 48 h (AID 1143); conditions: Huh7 HCV replicon, higher = more signal, called active from +8 up or from −8 down;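 further: Huh7 hepatoma cells carrying a hepatitis C replication reporter with no stimulus; test concentration not given here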
[12] = P. aeruginosa biofilm formation inhibitors, primary screen, PAO1 strain, BacTiter-Glo luminescence, LB-PBS (AID 1144); conditions: 12 h, higher = more signal
[13] = CREB reporter modulators without forskolin, primary screen, cell-based, PC12, CRE-LacZ reporter, unstimulated (AID 1145); conditions: no forskolin, luminescence, 4.5 h, higher = more signal, called active from +8 up or from −8 down
[14] = CREB reporter modulators under forskolin, primary screen, cell-based, PC12, CRE-LacZ reporter, forskolin-stimulated (AID 1146); conditions: luminescence, 4.5 h, higher = more signal, called active from +8 up or from −8 down;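 further: PC12 cells with 6xCRE LacZ reporter stimulated by forskolin 10 µM; beta-galactosidase reporter signal reflecting CREB driven transcription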
[15] = biological target: Streptavidin (Streptomyces avidinii) (UniProt P22629); test: streptavidin binders on small-molecule microarray, primary screen, artefact control for SMM compound annotation, biophysical, 635/667 nm fluorescence (AID 1147); conditions: streptavidin binding, higher = more signal;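 further: signal reflects streptavidin binding to arrayed compounds as a control protein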
[16] = small-molecule binders of probe aInhba, primary screen, biochemical, small-molecule microarray, 635/667 nm fluorescence (AID 1148); conditions: higher = more signal;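 further: score merges 667nm spot fluorescence with signal-to-noise for antibody binding to printed compounds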
Torsin-1A (Homo sapiens) [17] = biological target: Torsin-1A (Homo sapiens) (UniProt O14656); test: torsin A binders from cell lysate, primary screen, small-molecule microarray, wild-type, 635/667 nm (AID 1149); conditions: COS7 hTOR1A-WT lysate, 635 nm fluorescence, higher = more signal
Torsin-1A (Homo sapiens) [18] = biological target: Torsin-1A (Homo sapiens) (UniProt O14656); test: small-molecule binders of mutant TOR1A in lysate, primary screen, cell lysate, small-molecule microarray, COS7 lysate, 635/667 nm fluorescence (AID 1150); conditions: COS7 hTOR1A mutant lysate, 635 nm fluorescence, higher = more signal;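 further: score pools 667 nm emission and signal to noise measuring lysate protein binding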
[19] = tested on: Sonic hedgehog protein (Shh); test: small-molecule binders of Shh protein, primary screen, biochemical, small-molecule microarray, 635/667 nm fluorescence (AID 1151); conditions: small-molecule microarray binding, 635 nm fluorescence; higher = more signal;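 further: Shh protein binding to compounds spotted on small-molecule microarray slides; score combines spot fluorescence intensity with signal-to-noise across triplicate slides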

Streptavidin (Streptomyces avidinii), sequence (P22629 whole entry, looked up): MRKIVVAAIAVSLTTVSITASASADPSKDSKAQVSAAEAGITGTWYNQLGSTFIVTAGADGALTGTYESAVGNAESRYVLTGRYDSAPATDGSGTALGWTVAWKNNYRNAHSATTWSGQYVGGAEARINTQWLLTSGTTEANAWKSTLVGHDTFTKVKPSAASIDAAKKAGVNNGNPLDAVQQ
Focal adhesion kinase 1 (Homo sapiens), sequence (Q05397 whole entry, looked up): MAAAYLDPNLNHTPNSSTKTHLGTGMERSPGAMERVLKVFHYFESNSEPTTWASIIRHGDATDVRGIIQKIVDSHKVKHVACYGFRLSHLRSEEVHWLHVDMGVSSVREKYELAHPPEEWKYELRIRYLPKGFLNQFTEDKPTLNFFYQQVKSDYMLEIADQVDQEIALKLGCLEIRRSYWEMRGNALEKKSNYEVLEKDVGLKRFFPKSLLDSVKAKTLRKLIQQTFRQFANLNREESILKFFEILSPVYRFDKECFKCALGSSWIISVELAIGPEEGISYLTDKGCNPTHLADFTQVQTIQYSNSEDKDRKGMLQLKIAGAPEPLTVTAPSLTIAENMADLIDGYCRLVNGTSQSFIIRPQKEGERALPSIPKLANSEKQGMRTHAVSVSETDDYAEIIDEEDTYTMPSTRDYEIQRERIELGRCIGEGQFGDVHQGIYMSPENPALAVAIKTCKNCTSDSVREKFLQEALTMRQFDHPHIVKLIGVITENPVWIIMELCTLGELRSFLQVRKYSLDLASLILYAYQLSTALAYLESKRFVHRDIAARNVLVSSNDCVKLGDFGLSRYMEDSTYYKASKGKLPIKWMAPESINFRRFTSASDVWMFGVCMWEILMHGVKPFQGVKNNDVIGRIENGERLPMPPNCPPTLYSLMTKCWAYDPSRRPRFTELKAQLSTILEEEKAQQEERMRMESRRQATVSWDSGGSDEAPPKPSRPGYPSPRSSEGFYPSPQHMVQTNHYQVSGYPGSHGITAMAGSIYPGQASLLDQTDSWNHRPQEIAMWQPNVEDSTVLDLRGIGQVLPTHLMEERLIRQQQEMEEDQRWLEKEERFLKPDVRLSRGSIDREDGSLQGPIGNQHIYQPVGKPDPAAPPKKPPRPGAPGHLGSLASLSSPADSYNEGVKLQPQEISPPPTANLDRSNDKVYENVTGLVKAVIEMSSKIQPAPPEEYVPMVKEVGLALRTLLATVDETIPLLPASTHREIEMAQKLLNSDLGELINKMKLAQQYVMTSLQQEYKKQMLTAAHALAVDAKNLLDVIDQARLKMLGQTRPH
Luciferin 4-monooxygenase (Photinus pyralis), sequence (P08659 whole entry, looked up): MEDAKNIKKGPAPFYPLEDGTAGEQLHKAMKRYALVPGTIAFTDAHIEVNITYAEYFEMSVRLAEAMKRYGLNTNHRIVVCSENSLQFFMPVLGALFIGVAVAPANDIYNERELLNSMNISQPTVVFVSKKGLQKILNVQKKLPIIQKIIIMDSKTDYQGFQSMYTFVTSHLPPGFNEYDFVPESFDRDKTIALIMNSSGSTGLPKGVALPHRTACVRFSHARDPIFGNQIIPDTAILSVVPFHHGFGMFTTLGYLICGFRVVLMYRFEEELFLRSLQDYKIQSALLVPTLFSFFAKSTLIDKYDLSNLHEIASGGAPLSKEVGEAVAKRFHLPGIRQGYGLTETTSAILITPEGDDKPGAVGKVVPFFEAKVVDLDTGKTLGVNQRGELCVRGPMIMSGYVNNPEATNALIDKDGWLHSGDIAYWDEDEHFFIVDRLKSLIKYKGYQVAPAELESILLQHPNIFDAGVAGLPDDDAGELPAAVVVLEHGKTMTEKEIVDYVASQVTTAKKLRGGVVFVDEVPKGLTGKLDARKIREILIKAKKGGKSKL
Follistatin (Homo sapiens), sequence (P19883 whole entry, looked up): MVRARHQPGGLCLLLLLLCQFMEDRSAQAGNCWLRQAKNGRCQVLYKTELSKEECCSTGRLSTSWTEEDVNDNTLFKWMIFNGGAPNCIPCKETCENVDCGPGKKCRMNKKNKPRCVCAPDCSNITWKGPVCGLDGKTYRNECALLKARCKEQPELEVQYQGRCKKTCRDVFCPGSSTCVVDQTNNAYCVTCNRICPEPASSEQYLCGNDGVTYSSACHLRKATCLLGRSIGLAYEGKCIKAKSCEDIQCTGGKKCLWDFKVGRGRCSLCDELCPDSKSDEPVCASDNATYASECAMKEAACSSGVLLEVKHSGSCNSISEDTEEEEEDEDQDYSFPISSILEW
Fibroblast growth factor 2 (Homo sapiens), sequence (P09038 whole entry, looked up): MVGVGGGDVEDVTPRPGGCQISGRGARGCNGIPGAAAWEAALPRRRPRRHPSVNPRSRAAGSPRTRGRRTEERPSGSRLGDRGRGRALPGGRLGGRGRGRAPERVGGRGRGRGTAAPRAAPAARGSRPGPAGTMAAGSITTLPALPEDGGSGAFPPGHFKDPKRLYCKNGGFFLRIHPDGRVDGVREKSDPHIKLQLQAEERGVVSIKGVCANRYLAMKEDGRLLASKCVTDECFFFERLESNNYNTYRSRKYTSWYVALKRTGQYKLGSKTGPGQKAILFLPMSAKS
Torsin-1A (Homo sapiens), sequence (O14656 whole entry, looked up): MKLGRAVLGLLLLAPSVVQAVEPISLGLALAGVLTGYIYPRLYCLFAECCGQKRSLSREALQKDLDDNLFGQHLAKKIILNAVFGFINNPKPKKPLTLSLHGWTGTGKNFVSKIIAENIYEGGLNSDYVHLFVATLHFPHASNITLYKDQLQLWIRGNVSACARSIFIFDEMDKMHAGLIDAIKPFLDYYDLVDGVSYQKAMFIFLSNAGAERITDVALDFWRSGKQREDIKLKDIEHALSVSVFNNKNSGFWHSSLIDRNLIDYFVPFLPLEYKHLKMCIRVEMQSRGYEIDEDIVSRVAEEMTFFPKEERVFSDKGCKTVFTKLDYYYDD

Row | SMILES | composite z-score [1] | composite z-score [2] | composite z-score [3] | composite z-score [4] | composite z-score [5] | composite z-score [6] | z-score [7] | composite z-score (Lefty1) | composite z-score [8] | z-score [9] | composite z-score [10] | z-score [11] | z-score [12] | z-score [13] | z-score [14] | composite z-score [15] | composite z-score [16] | composite z-score (Torsin-1A (Homo sapiens) [17]) | composite z-score (Torsin-1A (Homo sapiens) [18]) | composite z-score [19]
1 | COc1ccc([Si](C)(C)[C@@H]2[C@@H](CCO)O[C@]3(C(=O)N(Cc4ccc(NC(=O)[C@H](C)O)cc4)c4ccccc43)[C@H]2C)cc1 | 1.79 | 1.06 | 0.293 | 0.94 | 0.403 | 0.137 | -1.61 | 0.215 | 0.852 | -0.546 (inactive) | 0.186 | -8.04 (active) | -0.261 (inactive) | 18.4 (active) | -1.12 (inactive) | 0.458 | -0.0471 | 0.504 | 0.392 | 0.599
2 | COc1ccc([Si](C)(C)[C@H]2[C@H](CC(=O)N(CCO)Cc3ccccc3)O[C@@]3(C(=O)N(C)c4ccccc43)[C@@H]2C)cc1 | 1.62 | 1.08 | 0.711 | -0.0177 | 1.06 | 1.01 | 1.61 | 1.11 | -0.0039 | 0.59 (inactive) | 0.321 | -5.59 (inactive) | -0.306 (inactive) | 4.69 (inactive) | 0.0125 (inactive) | 0.153 | -0.0986 | 0.0317 | 0.83 | 1.65
3 | CCCNC(=O)[C@@H]1c2ccccc2C(=O)N(C2CCCCC2)[C@H]1c1ccc(CO)cc1 | 2.26 | 1.22 | 0.798 | 0.958 | 0.927 | 0.915 | 0.888 | 0.443 | 0.795 | 0.311 (inactive) | 0.15 | -0.64 (inactive) | -0.255 (inactive) | -0.062 (inactive) | -0.224 (inactive) | 0.573 | 0.0589 | -0.244 | 0.0805 | 0.573
4 | CN(C)c1ccc(C(O)C2C=CC3C(=O)NC(=O)C3N2Nc2ccc(Cl)cc2Cl)cc1 (stereo not given) | -0.129 | 1.14 | 0.155 | 0.762 | 1.16 | -0.785 | 0.587 | -0.345 | 0.5 | -0.316 (inactive) | -0.0936 | 0.126 (inactive) | -1.03 (inactive) | 0.629 (inactive) | 0.628 (inactive) | 0.437 | 0.13 | -0.0205 | 0.776 | -0.214
5 | C=CCC(OC(C)=O)[C@@H]1[C@@H](N(Cc2cccc3ccccc23)C(=O)Cc2ccc(F)cc2)c2cc(OCCCO)ccc2N1C(=O)Cc1ccc2ccccc2c1 (stereo not given in full) | -0.404 | -0.329 | 0.317 | -0.175 | 0.0802 | -0.391 | 0.331 | -0.258 | 0.191 | 0.693 (inactive) | -0.0893 | -0.288 (inactive) | -0.688 (inactive) | -0.36 (inactive) | 1.17 (inactive) | -0.11 | -0.101 | -0.52 | 0.169 | 0.332
6 | O=C(NCc1ccccc1)c1ccc(Br)cc1[N+](=O)[O-] | -0.26 | 0.292 | -0.1 | -0.0828 | 0.405 | 0.465 | 0.543 | 0.505 | 0.352 | -0.941 (inactive) | 0.146 | -0.214 (inactive) | 0.635 (inactive) | 0.685 (inactive) | -0.554 (inactive) | -0.453 | -0.183 | 0.0031 | -0.232 | 0.0923
7 | O=C1O[C@H](c2ccccc2)[C@H](c2ccccc2)N2[C@H]1[C@@H](C(=O)NC[C@H](O)c1ccccc1)[C@]1(C(=O)Nc3ccc(C#CC4=CCCCC4)cc31)[C@H]2c1ccc(OCCO)cc1 | 0.879 | 1.19 | 0.73 | 0.874 | 1.2 | 0.527 | -1.76 | 1.26 | 0.944 | -1.4 (inactive) | 0.271 | -4.66 (inactive) | -0.625 (inactive) | 0.0653 (inactive) | -0.337 (inactive) | 0.635 | -0.0695 | 0.257 | 0.705 | 1.11
8 | C#CCCCON=C1C[C@@H](O)[C@@H](O)[C@@H]2[C@@H]3C(=O)N(Cc4ccc5c(c4)OCO5)C(=O)[C@@H]3CC[C@H]12 | 0.833 | 0.57 | 0.168 | 0.573 | 1.03 | 0.4 | -0.421 | 1.59 | -0.142 | 0.975 (inactive) | 0.322 | 0.0582 (inactive) | 0.448 (inactive) | -0.657 (inactive) | 0.653 (inactive) | 1.26 | -0.261 | 0.572 | 0.267 | 1.42
9 | O=C1C2C=CC(C(O)C#Cc3ccccc3)N(Nc3ccccc3)C2C(=O)N1c1ccccc1 (stereo not given) | 1.1 | 0.356 | 0.0485 | 0.941 | 0.108 | -0.0859 | -0.136 | -0.67 | 1.23 | -0.934 (inactive) | 0.0509 | 0.842 (inactive) | -0.2 (inactive) | 0.24 (inactive) | 0.0728 (inactive) | 0.464 | 0.0659 | 0.795 | -0.0627 | -0.0028
10 | C[C@@H]1NC(=O)[C@H](Cc2ccccc2)NC(=O)[C@@]23C(=O)N[C@@H](Cc4ccccc4)C2[C@H](C)[C@@]2(C)O[C@H]2C3/C=C/C/C=C\CNC1=O (stereo not given in full) | 0.0093 | -1.79 | -0.524 | -0.89 | 0.216 | 0.0447 | -0.0521 | 0.256 | -0.906 | -0.0116 (inactive) | -0.401 | 0.0081 (inactive) | 0.683 (inactive) | 0.125 (inactive) | 0.349 (inactive) | -0.528 | -0.128 | -0.0926 | -0.0686 | 0.596
